GC-B act: GC-B (human) receptor activation | P20594 | HEK293-GC-B cells, CNP EC30, cGMP TR-FRET; 0% at EC30 CNP, 100% saturating CNP | activation, % at 10 µM | 370,000 tested, 0.11% active | AID 1920062;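 active = activation at 10 µM reaching about 35% in either raw or pattern-adjusted values, limit read from the data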
NPR1 activator: GC-A (human) enzyme activation | P16066 | HEK293 GC-A cells, cGMP TR-FRET, EC30 ANP; 0% at EC30 ANP, 100% saturating ANP | activation, % at 10 µM | 370,000 tested, 0.14% active; in the data active = activation above about 40%
ADAM17 inh: inhibits human ADAM17; recombinant ADAM17, EDANS/DABCYL FRET peptide cleavage; P78536; inhibition, % at 6.95 µM; 370,000 tested, 0.83% active;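 active = inhibition above the mean of compounds lying between control limits plus 3 SD, set per campaign, cut at about 8.5% in these data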
FAS-TE inh: inhibitors of human fatty acid synthase thioesterase domain. recombinant FAS-TE, OMFH fluorogenic substrate, fluorescence endpoint. AID 602261. 360,000 tested, 0.67% active. inhibition, % at 15 µM;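 active = compounds whose normalised, plate-corrected inhibition of enzyme fluorescence in the single-dose primary screen is 50% or more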
ADAM10 inh: inhibitors of human ADAM10; inhibition, % at 7 µM; O14672; recombinant ADAM10, EDANS/DABCYL FRET peptide cleavage, 3 h; 370,000 tested, 0.62% active;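 active = inhibition above a per-campaign cutoff equal to the mean of compounds falling between control-based bounds plus 3 SD, cut at about 20% in these data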
ADAM10 ctr: counter-screen for ADAM17 exosite inhibitors: inhibitors of human ADAM10 | shares compounds with ADAM17 inh | recombinant ADAM10, EDANS/DABCYL FRET peptide cleavage, 3 h | inhibition, % at 6.95 µM | 2,900 tested, 47% active;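 active = mean inhibition over the triplicate runs exceeds the activity threshold set in the earlier primary screen, cut at about 20% in these data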
ADAM17 confirm: human ADAM17 inhibition, confirmation; recombinant ADAM17, EDANS/DABCYL QFRET peptide cleavage; inhibition, % at 6.95 µM; shares compounds with ADAM17 inh; 2,900 tested, 65% active; AID 743257;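 active = mean inhibition across replicates above the hit cutoff set in the primary screen, cut at about 8.5% in these data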
Each line names hits and unclear results; the compound was inactive in the other large screens (follow-up assays come after a bar, where shown). This is a sample that favours compounds with a hit; in the whole collection about 2% have one here.

O=S1(=O)c2ccc(Br)cc2OC2CCCC[C@@H]2N1Cc1ccccc1 (some centres undefined)	none (no result: FAS-TE inh)
CC(COc1cccc(Br)c1)CN1CCC(C(O)(c2ccccc2)c2ccccc2)CC1 (centres undefined)	none (no result: FAS-TE inh)
COc1ccc(C(=O)CC(=O)Nc2ccc([N+](=O)[O-])cc2)cc1	ADAM17 inh 9.5 | ADAM10 ctr 25.3 | ADAM17 confirm 11.6
CC12CCC(C(=O)Nc3ccc(SC(F)F)cc3)(CC1=O)C2(C)C (centres undefined)	ADAM17 inh 14.9 | ADAM10 ctr inactive | ADAM17 confirm inactive
CC(C)C(NS(=O)(=O)c1cccc2nsnc12)C(=O)NC1CCCCC1 (centres undefined)	none
O=C(COc1cccc2ccccc12)Nc1cc(Cl)ccc1C(=O)O	ADAM17 inh 13 | ADAM10 ctr inactive | ADAM17 confirm inactive
Cc1ccc(NC(=O)Cn2nnc(-c3ccccc3F)n2)cc1C	none (no result: FAS-TE inh)
CCC1(CC)SCCNC1=O	ADAM17 inh 9.1 | ADAM10 ctr inactive | ADAM17 confirm inactive
CCCCOCCCNC(=O)C[C@H]1C[C@@]2(C(=O)OC)C(=C[C@H](COCc3ccccc3)O[C@@H]2C)N(Cc2ccc(Cl)cc2Cl)C1=O	none (no result: FAS-TE inh)
CC(C)(C)c1ccc(-c2nnc(SCC(=O)Nc3ccc(S(=O)(=O)Nc4nccs4)cc3)n2Cc2ccco2)cc1	ADAM17 inh 9.6 (no result: FAS-TE inh) | ADAM10 ctr 22.6 | ADAM17 confirm 13.3
CC(CCc1ccccc1)NC(=O)C(Cc1ccccc1)NS(=O)(=O)c1cccs1 (centres undefined)	ADAM17 inh 9.8 | ADAM10 ctr 21 | ADAM17 confirm 9.3
CSCSC1=C(C#N)C(c2ccccc2Cl)C(C(C)=O)=C(C)N1 (centres undefined)	ADAM17 inh 15.3 | ADAM10 ctr inactive | ADAM17 confirm 9.3
CC(c1nnnn1C1CCCCC1)N(Cc1ccccc1)Cc1cccnc1 (centres undefined)	ADAM17 inh 9.4 | ADAM10 ctr inactive | ADAM17 confirm inactive
NNc1nnc2c3cc(F)ccc3n(CCc3ccccc3)c2n1	ADAM17 inh 11.9 | ADAM10 ctr inactive | ADAM17 confirm inactive
CN(C)S(=O)(=O)c1cccc(NC(=O)c2cccc(S(=O)(=O)N3CCc4ccccc43)c2)c1	ADAM17 inh 9.5 | ADAM10 ctr 40.9 | ADAM17 confirm 21.5
COc1ccc(OCCCC(=O)OCC(=O)Nc2ncc(Cl)cc2Cl)cc1	none
Oc1cccc2ccc(Nc3ccccn3)nc12	ADAM17 inh 50, ADAM10 inh 60 | ADAM10 ctr 32 | ADAM17 confirm 47
Cn1cccc1Cc1nnc(SCC(=O)Nc2ccc(F)cc2)n1-c1ccc(F)cc1	none
COc1ccc(-c2ccc(CN3C(C(C)C)C(=O)N(Cc4cn(Cc5ccco5)nn4)CCS3(=O)=O)cc2)cc1OC (centres undefined)	ADAM17 inh 10 | ADAM10 ctr inactive | ADAM17 confirm 14
O=C(Nc1ccccc1)Nc1nc(-c2ccccc2)cs1	none
CCCCc1ccc2nc(NC(=O)c3ccc(Br)o3)sc2c1	none (no result: FAS-TE inh)
Cc1cnc(NC(=O)CSc2ccc(Cl)cc2)s1	ADAM17 inh 9.0 | ADAM10 ctr inactive | ADAM17 confirm inactive
COc1cccc(C(NC(C)=O)c2nc(-c3ccc4ccccc4c3)cs2)c1 (centres undefined)	ADAM17 inh 11.6 | ADAM10 ctr inactive | ADAM17 confirm 11.3
O=C(CCn1c2c(c3ccccc31)CCCC2)NNC(=O)c1ccc([N+](=O)[O-])cc1	ADAM17 inh 11.0 | ADAM10 ctr inactive | ADAM17 confirm 9.9
COc1ccc(OC)c(NC(=O)O[C@@H]2CC[C@@]34CCCN3C(=O)CCC[C@H]4C2)c1	none (no result: FAS-TE inh)
COc1ccc(N2COC3c4cccc5cccc(c45)C32)cc1 (centres undefined)	none
c1ccc(-c2csc(Nc3ccccn3)n2)cc1	none
NC(=O)C1CCN(c2nc3c(S(=O)(=O)c4ccccc4)nnn3c3ccccc23)CC1	ADAM17 inh 12.8 | ADAM10 ctr inactive | ADAM17 confirm inactive
CCOc1ccc(N(CC(=O)NCCSc2ccccn2)S(C)(=O)=O)cc1	ADAM17 inh 10.1 | ADAM10 ctr inactive | ADAM17 confirm inactive

Source: PubChem BioAssay
